ABHD5-PLIN5 inh – ABHD5-PLIN5 interaction inhibitors, primary screen, cell lysate, split luciferase complementation, luminescence; hit rate 0.78% among 360,000; Split G. princeps luciferase complementation, 4 h; AID 602281, 2012; inhibition, % at 4 µM;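 active means inhibition above the mean inhibition across every tested compound plus 3 SD, cut at about 22% in these data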;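 further: 0% = DMSO only wells and the 100% control is not disclosed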
Beta2AR agonist – beta2AR agonists driving receptor internalization, primary screen, cell-based, FAP fluorogen, flow cytometry. Am2.2-beta2AR cells. response, % (test concentration not listed). hit rate 0.43% among 340,000. Beta-2 adrenergic receptor (Homo sapiens), P07550. AID 504454, 2011;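 active means response above a set limit, near 3 SD of response in nonfluorescent compounds, cut at about 42% in these data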
NOD2 RIPK2 PPI – NOD2-RIPK2 binding disruptors in cells, primary screen, fluorescence, CHO cells, BLA complementation; Receptor-interacting serine/threonine-protein kinase 2 (Homo sapiens), O43353; CCF4 ratio; inhibition, % at 4.98 µM; hit rate 0.38% among 360,000; AID 624267, 2012; in the data active means inhibition above about 21%;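 further: 0% = vehicle only and 100% = reference blocker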
TLR4 MyD88 comp – inhibitors of TLR4-MyD88 association in cells, primary screen, cell-based, HeLa CL3-4, BLA complementation, FRET ratio; Toll-like receptor 4 (Homo sapiens) + Myeloid differentiation primary response protein …; HeLa CL3-4 TLR4/MyD88 BLA complementation; inhibition, % at 8.4 µM; hit rate 0.18% among 200,000; AID 861, 2007; in the data active means inhibition above about 25%;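 further: 0% = vehicle and 100% = reference inhibitor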
Target sequence (O00206 whole entry, looked up): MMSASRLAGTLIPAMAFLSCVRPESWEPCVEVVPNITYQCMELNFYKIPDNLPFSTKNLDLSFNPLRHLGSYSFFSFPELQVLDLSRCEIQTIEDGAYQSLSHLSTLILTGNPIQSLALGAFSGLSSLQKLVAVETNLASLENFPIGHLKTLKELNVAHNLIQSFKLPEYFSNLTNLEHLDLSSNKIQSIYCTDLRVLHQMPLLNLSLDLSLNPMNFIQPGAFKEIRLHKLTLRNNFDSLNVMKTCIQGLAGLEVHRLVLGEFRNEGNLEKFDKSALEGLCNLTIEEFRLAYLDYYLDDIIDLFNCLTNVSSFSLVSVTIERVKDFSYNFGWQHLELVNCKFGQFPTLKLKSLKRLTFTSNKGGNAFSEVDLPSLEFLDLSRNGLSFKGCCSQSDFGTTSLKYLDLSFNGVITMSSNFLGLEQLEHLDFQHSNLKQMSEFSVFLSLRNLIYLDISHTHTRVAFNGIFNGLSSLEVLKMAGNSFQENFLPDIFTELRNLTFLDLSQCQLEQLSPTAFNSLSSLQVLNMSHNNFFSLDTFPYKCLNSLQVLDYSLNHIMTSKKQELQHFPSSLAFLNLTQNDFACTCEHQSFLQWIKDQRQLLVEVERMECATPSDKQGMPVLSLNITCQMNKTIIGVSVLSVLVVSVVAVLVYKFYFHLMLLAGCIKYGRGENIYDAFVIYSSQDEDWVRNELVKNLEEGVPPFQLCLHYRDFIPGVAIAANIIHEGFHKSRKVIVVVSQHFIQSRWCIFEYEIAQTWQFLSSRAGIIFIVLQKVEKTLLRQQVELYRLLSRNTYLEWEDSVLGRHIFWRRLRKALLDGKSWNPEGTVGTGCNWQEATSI
Target sequence (Q99836 whole entry, looked up): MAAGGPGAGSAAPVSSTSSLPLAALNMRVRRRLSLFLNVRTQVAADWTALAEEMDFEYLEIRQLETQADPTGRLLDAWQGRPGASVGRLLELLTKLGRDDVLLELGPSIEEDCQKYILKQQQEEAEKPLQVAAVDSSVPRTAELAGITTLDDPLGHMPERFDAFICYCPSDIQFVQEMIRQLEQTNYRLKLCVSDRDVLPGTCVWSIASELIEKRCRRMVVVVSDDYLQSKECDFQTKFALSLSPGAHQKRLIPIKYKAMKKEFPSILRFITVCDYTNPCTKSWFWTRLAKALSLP
Granule exo inh – LAMP-1 surface exposure blockers, TALL-104 cells – cell-based, flow cytometry, MLPCN library, primary screen | TALL-104 LAMP-1 surface exposure; cells stimulated with thapsigargin and PMA | inhibition, % at 10 µM | hit rate 0.66% among 360,000;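 active means inhibition above about 55%, limit read from the data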
TLR9-MyD88 inh – inhibitors of TLR9-MyD88 association in cells, primary screen, cell-based, CHO, BLA complementation, fluorescence; Toll-like receptor 9 (Homo sapiens) + Myeloid differentiation primary response protein …; CCF4 FRET ratio; hit rate 0.21% among 340,000; inhibition, % at 4.98 µM; AID 504734, 2011;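 active means inhibition above the mean over all tested compounds plus 3 SD, cut at about 21% in these data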;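 further: 0% = DMSO only wells and 100% = clavulanate BLA inhibitor control wells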
TLR9-MyD88 conf – TLR9-MyD88 association inhibitors, retest, confirmation, cell-based, CHO, BLA complementation, fluorescence, triplicate. inhibition, % at 4.98 µM. hit rate 51% among 680. CCF4 FRET ratio. AID 540250, 2011. shares compounds with TLR9-MyD88 inh;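 active means mean inhibition across three repeats above about 21% taken from the earlier screen, limit read from the data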;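 further: blue over green emission ratio reports constitutive TLR9 MyD88 association via BLA complementation; 0% = DMSO vehicle wells and 100% = clavulanate BLA inhibitor wells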
BLA counter – beta-lactamase reporter inhibitors in CHO cells, artefact control for TLR9-MyD88 binding inhibitor project, cell-based, fluorescence | shares compounds with TLR9-MyD88 inh | hit rate 7% among 680 | AID 540251, 2011 | inhibition, % at 4.98 µM | CHO-BLA cells, CCF4 FRET ratio, BLA reporter;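 active means mean inhibition above a 50% cutoff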;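 further: counterscreen of TLR9-MyD88 hits on CMV-driven BLA in CHO-K1 cells; 0% = DMSO alone and 100% = clavulanate blocking BLA; higher means less blue over green ratio so more BLA blockade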
TLR9 CHO tox – CHO cell viability loss – luminescence, single concentration, cytotoxicity control for TLR9-MyD88 binding inhibitor project | shares compounds with TLR9-MyD88 inh | TLR9-MyD88 CHO cells cytotoxicity | inhibition, % at 4.98 µM | hit rate 39% among 680 | AID 588336, 2011; in the data active means inhibition above about 11%
The depositor's hits bear a star; nt = not tested or not shown. Hits are enriched below; roughly 2% of the tested compounds scored in any of these assays.

SMILES	ABHD5-PLIN5 inh	Beta2AR agonist	NOD2 RIPK2 PPI	TLR4 MyD88 comp	Granule exo inh	TLR9-MyD88 inh	TLR9-MyD88 conf	BLA counter	TLR9 CHO tox
CC1(C(=O)NS(=O)(=O)c2cccc(F)c2)CCN1C(=O)CCC1CCCC1 (configuration not stated)	-5.5	nt	-3.0	nt	3.8	nt	nt	nt	nt
Cc1ccc(Sc2ccc([N+](=O)[O-])cc2[N+](=O)[O-])nc1	-0.3	-17.7	-6.5	-13.6	-2.9	-12.4	nt	nt	nt
COc1ccc(C2C=C(C)Nc3ncnn32)cc1 (configuration not stated)	1.1	-8.8	-22.6	nt	4.7	-0.8	nt	nt	nt
COc1ccccc1NC(=O)Cn1ncc2c1-c1ccccc1OC2	4.0	-3.8	-7.8	-12.6	-5.6	-7.0	nt	nt	nt
Cc1ccc(S(=O)(=O)c2nc(-c3ccccc3)oc2SCC(=O)NCC2CCCO2)cc1 (configuration not stated)	2.4	-10.1	-6.2	nt	9.2	-5.1	nt	nt	nt
COc1cccc(-c2cnc3c(NC=O)cc(-c4ccc(S(C)(=O)=O)cc4)cn23)c1	6.4	nt	-8.2	nt	-12.3	nt	nt	nt	nt
COC(=O)[C@@]1(Sc2ccc(C)cc2)CC(=O)N(c2ccccc2)[C@@H]1c1ccccc1	-6.6	nt	-9.3	nt	-9.6	nt	nt	nt	nt
Cc1cccc(C)c1NC(=O)C1(C)CN(S(C)(=O)=O)CC(=O)N1CC(F)(F)F (configuration not stated)	0.4	nt	-2.0	nt	-3.9	nt	nt	nt	nt
Cc1ccc(NC(=O)c2cc(N3C(=O)C=CC3=O)ccc2N2CCOCC2)cc1Cl	21.7	76.2*	-0.6	1.1	42.1	32.3*	54.9*	18.3	97.3*
O=C(COC(=O)/C=C/c1ccc(Cl)cc1)Nc1ccc2[nH]c(=O)[nH]c2c1	-0.9	-7.3	1.9	nt	-2.3	23.1*	8.9	5.4	13.5*
O=C(Nc1ccc2oc(-c3cccnc3)nc2c1)c1cccnc1	-1.7	-3.3	-2.6	6.9	-0.3	-1.0	nt	nt	nt
O=C(CSc1nc(O)cc(=O)n1-c1ccccc1)NCc1ccccc1	2.3	-5.3	10.8	-10.2	-0.4	21.0*	2.3	3.2	-0.9
CCOC(=O)[C@H]1[C@H]2COc3ccc(C)cc3[C@@H]2N2C(=O)CN(Cc3ccco3)C(=O)[C@@]12C	3.4	-8.5	3.4	nt	6.2	22.3*	3.9	0.7	-0.4
COc1ccc(S(=O)(=O)N2CCCCC2)cc1NC(=O)c1ccc([N+](=O)[O-])o1	-0.4	9.8	10.1	9.0	14.6	22.2*	3.0	5.6	22.1*
COc1ccc(/C=C2\CCCCC2=O)cc1	-8.4	-1.6	0.6	nt	-7.8	-6.0	nt	nt	nt
O=C(OCn1ncc(Cl)c(Cl)c1=O)c1cccc(C(F)(F)F)c1	4.0	41.7	48.4*	16.8	8.9	30.3*	24.4*	12.5	97.2*
Cc1[nH]n(-c2ccccc2)c(=O)c1C=NCC1CCCO1 (configuration not stated)	-2.0	-0.3	-4.5	-6.4	-0.2	26.2*	4.3	-1.1	2.2
O=C(CCN1C(=O)/C(=C/c2ccccc2F)SC1=S)NCCc1ccc(O)cc1	-1.9	-1.7	13.5	nt	0.9	4.3	nt	nt	nt
COc1ccc(NC(=O)/C(Cl)=C(/Cl)S(=O)Cc2ccc(Cl)cc2)cn1 (configuration not stated)	95.6*	-401.3	67.6*	24.6	23.2	54.5*	55.7*	36.1	98.8*
CCc1nc2c(OCC(=O)c3ccc(Cl)cc3Cl)cccn2c1N(C)C(=O)c1cccs1	7.2	nt	-10.7	nt	0.2	nt	nt	nt	nt
Cc1ccc(S(=O)(=O)N2[C@H](CC(=O)c3ccc(F)cc3)OC[C@@H]2C(C)C)cc1	-2.1	nt	-14.6	nt	-7.4	nt	nt	nt	nt
Cc1cc2nc3c(=O)n(C4CCCCC4)c(=O)[nH]c3nc2cc1N	-17.8	-37.8	6.3	11.9	-3.6	27.9*	19.6	25.0	-0.3
COc1cc(/C=C2\SC(=S)N(Nc3ncc(C(F)(F)F)cc3Cl)C2=O)ccc1O	-12.9	-344.0	13.1	11.5	3.6	26.3*	1.4	1.8	4.1
O=C(O)C1OC(C(=O)O)C(C(=O)O)C1C(=O)O (configuration not stated)	6.0	5.3	0.2	nt	-2.2	-6.2	nt	nt	nt
CCc1nc2ccc(C(=O)NCc3cccs3)cn2c1N(C)Cc1nccs1	-3.5	nt	-2.5	nt	-2.8	nt	nt	nt	nt
SMILES	ABHD5-PLIN5 inh	Beta2AR agonist	NOD2 RIPK2 PPI	TLR4 MyD88 comp	Granule exo inh	TLR9-MyD88 inh	TLR9-MyD88 conf	BLA counter	TLR9 CHO tox
COc1ccc(-c2cc(C(F)(F)F)c3c(N)c(C(=O)NCCSC)sc3n2)cc1	-4.2	6.3	5.5	nt	-7.2	22.3*	74.3*	73.4*	13.6*
CC(C)(O)CN(CCCNC(=S)Nc1ccccc1)C(=S)Nc1ccccc1	-2.7	-17.3	-5.9	nt	5.9	3.3	nt	nt	nt
CN[C@@H](CO)C(=O)NC[C@H]1O[C@@H](n2cc(C)c(=O)[nH]c2=O)C[C@@H]1O	4.1	nt	-5.2	nt	2.0	4.7	nt	nt	nt
COc1ccc(C(=O)NCC(=O)N/N=C/C(C)=C/c2ccccc2)cc1OC	4.2	22.6	1.8	0.0	-2.6	20.9*	0.7	-2.3	-0.8
O=C1c2c(-c3ccc(Br)cc3)noc2CCN1Cc1cn(-c2ccccc2)nn1	5.4	nt	-6.0	nt	-1.2	nt	nt	nt	nt
COc1cccc(-c2cccc3c2NC(=O)C3(C)Cc2ccccc2F)c1 (configuration not stated)	1.0	nt	-15.7	nt	-4.1	nt	nt	nt	nt
Cc1ccc(S(=O)(=O)N(C)c2cc(S(=O)(=O)Nc3ccncc3)c(C)cc2C)cc1	1.7	2.7	13.0	0.5	-0.5	28.7*	2.5	9.3	-0.1
Cc1ccc(NC(=O)C2(C)CCCN(C(C)C)C2)cc1C (configuration not stated)	6.3	nt	-6.2	nt	-3.1	nt	nt	nt	nt
CCCCS(=O)(=O)/C=C\C=C/S(=O)(=O)CCCC	84.1*	39.8	91.3*	13.1	42.6	33.6*	36.7*	34.7	100.0*
COc1cc(NC(=O)Cn2ncc(Cl)c(Cl)c2=O)c(C)cc1[N+](=O)[O-]	3.1	38.6	12.5	18.3	3.8	21.0*	23.4*	18.8	98.1*

High-throughput results deposited in PubChem by several laboratories.
